Bioassay records deposited in PubChem BioAssay by National Center for Advancing Translational Sciences (NCATS).
ALDH1A1 inh: inhibitors of human aldehyde dehydrogenase 1A1 | Purified ALDH1A1, NADH fluorescence, propionaldehyde substrate | Potency, µM (top dose mostly 75.3 µM), hits mostly inhibitors | 220,000 tested, 7.3% active | AID 1030; active means well fitted inhibition curve with a large enough effect, not every such curve was filed as active; inconclusive means small, poorly fitted or top-dose-only effect, or another doubt; inactive means no such curve, though single readings can be large or run the other way
Tau fluor counter: counter-screen for tau fibril formation inhibitors; tau K18 P301L Alexa594 fluorescence, heparin fibrillization; Potency, µM (top dose mostly 57.7 µM); 280,000 tested, 0.93% active; AID 1463; further: nearly all actives have a fitted effect of over 55% in size
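Human K18 P301L tau (15 uM unlabeled plus 0.24 uM Alexa 594-labeled, final) in 100 mM sodium acetate pH 7 was mixed with compound and 20 uM heparin and incubated 6 hr at 37 C.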
NPSR antagonist: neuropeptide S receptor (human) antagonism, cAMP; Q6W5P4; CHO-NPSR cells, cAMP TR-FRET, antagonist mode; Potency, µM (series often up to 38.3 µM), actives largely listed as inhibitors; 220,000 tested, 1% active; further: nearly all actives have a fitted effect of over 50% in size
Target sequence (Q6W5P4 whole entry, looked up): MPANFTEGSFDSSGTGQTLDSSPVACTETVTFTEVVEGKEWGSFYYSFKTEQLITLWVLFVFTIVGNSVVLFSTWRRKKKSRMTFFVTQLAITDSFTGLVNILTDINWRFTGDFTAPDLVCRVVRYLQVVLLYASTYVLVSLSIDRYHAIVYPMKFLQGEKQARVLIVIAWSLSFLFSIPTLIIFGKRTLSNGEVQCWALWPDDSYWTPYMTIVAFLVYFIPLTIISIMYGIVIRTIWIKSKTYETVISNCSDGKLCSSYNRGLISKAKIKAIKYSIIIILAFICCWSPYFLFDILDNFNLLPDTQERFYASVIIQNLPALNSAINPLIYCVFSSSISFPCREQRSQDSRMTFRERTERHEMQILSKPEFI
Tau fibril FP: inhibitors of human tau fibril formation; 280,000 tested, 0.39% active; AID 1468; P10636; Potency, µM (series often up to 57.7 µM), actives largely listed as inhibitors; K18 P301L tau heparin fibrillization, Alexa594 FP, 6 h; further: nearly all actives have a fitted effect of over 55% in size
Target sequence (P10636 561-689 P618L limits assumed): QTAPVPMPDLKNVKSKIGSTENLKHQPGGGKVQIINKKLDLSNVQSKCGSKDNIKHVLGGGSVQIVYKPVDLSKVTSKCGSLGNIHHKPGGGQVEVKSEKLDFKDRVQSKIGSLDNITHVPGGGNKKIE
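Steps: dispense K18 P301L tau (15 uM plus 0.24 uM Alexa 594 tracer, final) in pH 7 sodium acetate; add compound; add heparin (20 uM final); incubate 6 hr, 37 C; add ThT (30 uM final); after 1 hr ambient, read FP.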
Tau fibril ThT: blocks human tau fibril formation measured by thioflavin T | P10636 | recombinant tau K18 P301L, heparin-induced fibrillization, ThT fluorescence | Potency, µM (top dose mostly 57.4 µM), usual class: inhibitors | 270,000 tested, 2.1% active; further: nearly all actives have a fitted effect of over 55% in size
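Fibril formation assay: tau K18 P301L at 15 uM with trace Alexa 594 label, heparin inducer 20 uM, pH 7 sodium acetate buffer, 37 C for 6 hr; endpoint ThT signal.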
HPGD block: HPGD (human) dehydrogenase inhibition | purified HPGD, NADH fluorescence kinetic, PGE2 substrate | Potency, µM, actives largely listed as inhibitors | 150,000 tested, 4.3% active | AID 894; active means well fitted inhibition curve with a large enough effect, not every such curve was filed as active; inconclusive means small, poorly fitted or top-dose-only effect, or another doubt; inactive means no such curve, though single readings can be large or run the other way
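NADH formation kinetics: reaction with 30 uM PGE2 and 1 mM NAD+ (final), 20 nM enzyme, Tris-HCl pH 8 with Tween 20, after 15 min compound preincubation at room temperature. Fluorescence change, last versus first of five reads.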
Of the large screens only hits and unclear results are named; the others gave an inactive call; [ ] = dose if it differs, or a comment. An excerpt weighted towards active compounds, which were near 9.5% of everything screened. Unless noted, the call rests on the fitted dose curve; in most records, active means well fitted curve in the direction sought with a large enough effect; inconclusive means small, poorly fitted or top-dose-only effect, or another doubt; inactive means no such curve, though single readings can be large; an effect the other way counts as inactive or inconclusive.

COP(=O)(OC)OC=C(Cl)Cl	ALDH1A1 inh inconclusive (no result: Tau fluor counter, NPSR antagonist, Tau fibril FP, Tau fibril ThT)
Cc1ccccc1C1=NCC(=O)N(CC(=O)NCc2ccco2)c2sc3c(c21)CCCC3	ALDH1A1 inh 40µM, HPGD block 40µM
C=CCn1c(=O)c(C=Nc2c(OC)cccc2[N+](=O)[O-])c(O)n(CCCC)c1=O	ALDH1A1 inh 12.6µM, Tau fluor counter inconclusive, Tau fibril ThT inconclusive
CCOc1c(Cl)cc(CNCCc2c[nH]c3ccccc23)cc1OC	ALDH1A1 inh 3.5µM, Tau fluor counter inconclusive (no result: HPGD block)
O=C1NC(=O)C(=Cc2ccc(N3CCOCC3)o2)C(=O)N1	Tau fibril ThT inconclusive (no result: HPGD block)
C=CCCC#N	ALDH1A1 inh 3.16µM (no result: Tau fluor counter, NPSR antagonist, Tau fibril FP, Tau fibril ThT)
O=c1[nH]c(=S)n(C2CC2)c(O)c1C=NCC1CCCO1 (centres undefined)	Tau fibril FP inconclusive (no result: ALDH1A1 inh, HPGD block)
O=C(O)C[C@H]1OCC=C2CN3CC[C@@]45C6=CC(=O)C(=O)C([N+](=O)[O-])=C6N[C@H]4[C@H]1[C@H]2C[C@@H]35	none (no result: Tau fluor counter, NPSR antagonist, Tau fibril FP, Tau fibril ThT)
CN1C(=O)/C(=C\N2CCc3ccccc32)C(=O)NC1=S	ALDH1A1 inh inconclusive, Tau fibril ThT inconclusive
O=C(O)[C@H]1C2c3ccccc3C(c3ccccc32)[C@@H]1C(=O)NCC1CC1	none (no result: Tau fluor counter, NPSR antagonist, Tau fibril FP, Tau fibril ThT)
Cn1c(=O)c(Oc2ccc(F)cc2)c(O)c2ccccc21	ALDH1A1 inh inconclusive, HPGD block inconclusive
CO[C@@H](C)[C@](O)(C(=O)OCC1=CCN2CC[C@@H](O)[C@H]12)C(C)C	none (no result: Tau fluor counter, NPSR antagonist, Tau fibril FP, Tau fibril ThT)
CCN1C(=O)NC(=O)/C(=C/c2cc(C)n(-c3sc(C)c(C)c3C#N)c2C)C1=O	ALDH1A1 inh 0.2µM, Tau fibril ThT inconclusive, HPGD block 8.9µM
c1ccc2c(c1)Nc1ccccc1S2	Tau fluor counter 16µM[quencher], Tau fibril ThT inconclusive
CC[C@@]1(c2ccc(N)cc2)CCC(=O)NC1=O	none (no result: Tau fluor counter, NPSR antagonist, Tau fibril FP, Tau fibril ThT)
CN(N=O)c1ccc(O)c(O)c1	ALDH1A1 inh 15.8µM, HPGD block 8.91µM
CCN(CC)c1ccc(N=Cc2c(O)n(-c3ccccc3C)c(=O)[nH]c2=O)cc1	Tau fibril ThT 20µM
O=Cc1ccc(Cl)cc1Cl	none (no result: Tau fluor counter, NPSR antagonist, Tau fibril FP, Tau fibril ThT)
CCc1ccc(N2C(=O)NC(=O)/C(=C/c3cccn3CCOc3ccc(C(C)CC)cc3)C2=O)cc1 (centres undefined)	NPSR antagonist inconclusive, Tau fibril ThT inconclusive
CCc1ccc(-n2nc(C)c3c2NC(=O)CSC3c2ccc(OC)cc2OC)cc1 (centres undefined)	Tau fluor counter inconclusive, Tau fibril FP inconclusive (no result: ALDH1A1 inh, NPSR antagonist, HPGD block)
COc1ccc(-n2[nH]c3c4c(ncc3c2=O)CCCCC4)cc1	Tau fibril FP inconclusive, Tau fibril ThT inconclusive (no result: NPSR antagonist)
O=C(c1ccc2c(=O)n(Cc3ccc4c(c3)OCO4)c(=S)[nH]c2c1)N1CCC2(CC1)OCCO2	ALDH1A1 inh inconclusive, HPGD block 31.6µM
CCOC(=O)c1c(-n2c(C)cc(C=C3C(=O)NC(=S)NC3=O)c2C)sc2c1CCCC2	ALDH1A1 inh 7.9µM, Tau fluor counter inconclusive, NPSR antagonist 4µM, Tau fibril FP inconclusive, Tau fibril ThT inconclusive, HPGD block 3.5µM
CNC(=O)OCC[N+](C)(C)C	none
CN1C(=O)C(=Cc2ccc(N3CCCCC3)o2)C(=O)N(C)C1=S	ALDH1A1 inh 14.1µM, Tau fibril FP inconclusive
CC(C)=CCSc1nnc([C@@H](N)Cc2c[nH]c3ccccc23)o1	ALDH1A1 inh inconclusive
OC12ONC(c3ccccn3)C1N1CCC2CC1 (centres undefined)	Tau fibril FP inconclusive, Tau fibril ThT 12.6µM
CCc1ccccc1NC(=O)CSc1nnc([C@@H](N)Cc2c[nH]c3ccccc23)o1	ALDH1A1 inh inconclusive
O=c1[nH]c(=O)n(Cc2ccco2)c(O)c1C=NC1CC1	ALDH1A1 inh 14µM, Tau fibril ThT inconclusive
CN1C(=O)C(=Cc2c(OCc3cnc(Cl)s3)ccc3ccccc23)C(=O)N(C)C1=O	ALDH1A1 inh 2.2µM, Tau fibril ThT inconclusive (no result: HPGD block)
Nc1cc2nc3ccccc3nc2cc1N	Tau fluor counter inconclusive, Tau fibril FP inconclusive, Tau fibril ThT 10µM (no result: ALDH1A1 inh, HPGD block)
C=C(C)CSc1nnc([C@@H](N)Cc2c[nH]c3ccccc23)o1	ALDH1A1 inh 16µM, HPGD block inconclusive
Cc1cc(C=C2C(=O)N(C)C(=S)N(C)C2=O)c(C)n1-c1ccncc1	ALDH1A1 inh inconclusive, Tau fibril ThT inconclusive (no result: HPGD block)
